Experimental data taken from PubChem BioAssay (Tox21).
A number with no mark means an inactive call. Results filed as inconclusive are left out. Where a call stands in place of a potency, no number is given. Active and inactive are the calls of the source. Unless noted, the call rests on the fitted dose curve; in most records, active means well fitted curve in the direction sought with a large enough effect in the repeat runs; inconclusive means weak or mixed curves; inactive means no such curve, though single readings can be large; an effect the other way counts as inactive or inconclusive.

Key:
[1] = qHTS assay to identify small molecule agonists of the sonic hedgehog signaling (Shh) pathway (AID 1259368; calls by dose curve;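 further: NIH/3T3-derived 3T3Gli1-Luc cells carrying a stable Gli1-driven firefly luciferase reporter; series mostly up to about 92 µM; nearly all actives have a fitted effect of over 15% in size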)
Procedure, shortened: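 Steps: seed 3T3 Gli1-Luc cells, incubate 4 hr at 37 C, pin-transfer compounds in DMSO alongside a positive control, incubate 24 hr, add luciferase detection reagent, wait 30 min at room temperature, read luminescence.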

[2] = qHTS assay to identify small molecule antagonists of the sonic hedgehog signaling (Shh) pathway (AID 1259369; calls by dose curve; further: nearly all actives have a fitted effect of over 45% in size; further: potency means the concentration at half of the fitted maximal effect)
Procedure, shortened: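 Inhibition of Shh signalling is measured as reduced Gli1-response-element firefly luciferase output in an NIH/3T3-derived stable reporter clone stimulated with conditioned medium for 24hr.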

[3] = target: Estrogen receptor beta (Homo sapiens) (UniProt Q92731); assay: qHTS assay to identify small molecule agonists of the estrogen receptor beta (ER-beta) signaling pathway (AID 1259377; active means well fitted activation curve with a large enough effect in the signal ratio in the repeat runs, not every such curve was filed as active; the % refers to the signal ratio)
Procedure, shortened: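 In HEK293T cells bearing a UAS-beta-lactamase reporter under ER-beta control, DMSO-delivered compounds were incubated for 16 hr at 37C. Activity was detected as fluorescence 2 hours after LiveBLAzer B/G FRET substrate addition.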

[4] = target: Estrogen receptor beta (Homo sapiens) (UniProt Q92731); assay: qHTS assay to identify small molecule antagonists of the estrogen receptor beta (ER-beta) signaling pathway (AID 1259378; active means well fitted inhibition curve with a large enough effect in the signal ratio in the repeat runs, not every such curve was filed as active; the % refers to the signal ratio; further: potency means the concentration at half of the fitted maximal effect)
Procedure, shortened: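 ER-beta-UAS-bla HEK293T (GripTite) cells in 2% charcoal-stripped FBS medium were preincubated 6 hr at 37C, dosed with compound, then stimulated with 1 nM E2 (final) for 16 hr; beta-lactamase reporter read by B/G FRET fluorescence after 2 hr substrate loading.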

[5] = qHTS assay to identify small molecule agonists of the androgen receptor (AR) signaling pathway in the presence of an antagonist - cell viability counter screen (AID 1259379); further: nearly all actives have a fitted effect of over 25% in size; further: potency means the concentration at half of the fitted maximal effect
Procedure, shortened: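 Fluorescence from CellTiter-Fluor, added after 15 hr and read 1 hr later, gave cell viability. Cells were MDA-kb2 exposed to compounds (15 concentrations) in the presence of 3.0uM nilutamide at 37C, 0% CO2.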

[6] = qHTS assay to identify small molecule agonists of the estrogen receptor beta (ER-beta) signaling pathway - cell viability counter screen (AID 1259380); further: nearly all actives have a fitted effect of over 30% in size; further: potency means the concentration at half of the fitted maximal effect
Procedure, shortened: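 Same-well viability counter screen. Cells: ER-beta-UAS-bla HEK293T, plated 6 hr before compound, in 2% charcoal-stripped FBS. Compound exposure 16 hr, 37C; viability by CellTiter-Glo luminescence after 30 min at room temperature.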

[7] = qHTS assay to identify small molecule antagonists of the estrogen receptor beta (ER-beta) signaling pathway - cell viability counter screen (AID 1259382); further: series mostly up to about 92 µM; nearly all actives have a fitted effect of over 55% in size
Procedure, shortened: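 Following a 6 hr plating period, HEK293T cells carrying a UAS-driven beta-lactamase reporter under ER-beta control received compounds and 1nM E2 (final). After 16 hr at 37C and 2 hr substrate loading, CellTiter-Glo luminescence indicated viability.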

[8] = target: Estrogen receptor (Homo sapiens) (UniProt P03372); assay: qHTS assay to identify small molecule agonists of the estrogen receptor alpha (ER-alpha) signaling pathway in the presence of an antagonist (AID 1259383; calls by dose curve; further: top concentration of the series differs between compounds; nearly all actives have a fitted effect of over 15% in size)
Procedure, shortened: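 Cells are hormone-deprived for 5 days (charcoal-stripped FBS, no phenol red), plated for 24hr, spiked with 10.0nM ICI-182,780, then dosed at 15 concentrations. After 22hr at 37C, ONE-Glo luminescence reports ERE-luciferase activity.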

[9] = qHTS assay to identify small molecule agonists or antagonists of the thyroid stimulating hormone receptor (TSHR) signaling pathway - wild type cell line counter screen (AID 1259384; calls by dose curve)
Procedure, shortened: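 Wild-type HEK293 cells were plated 18 h at 37 C/5% CO2, pin-dosed with compound plus Ro20-1724 medium, held 30 min at room temperature, then given cAMP-d2 and anti-cAMP-cryptate; fluorescence was read after 1 h. Fifteen concentrations, triplicate.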

[10] = target: Thyrotropin receptor (Homo sapiens) (UniProt P16473); assay: qHTS assay to identify small molecule antagonists of the thyroid stimulating hormone receptor (TSHR) signaling pathway (AID 1259385; calls by dose curve; further: nearly all actives have a fitted effect of over 20% in size)
Procedure, shortened: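 TSHR-HEK293 cells were plated and held 18 h at 37C/5% CO2, then given compound plus Ro20-1724 and stimulated with TSH at 1.5 ng/mL final. After 30 min at room temperature, cAMP was detected with cAMP-d2/anti-cAMP-cryptate (1 h) by fluorescence.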

[11] = qHTS assay to identify small molecule agonists of the estrogen receptor alpha (ER-alpha) signaling pathway in the presence of an antagonist - cell viability counter screen (AID 1259386);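 further: cells exposed to compounds for 22 h at 37 °C before the viability read; nearly all actives have a fitted effect of over 30% in size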; further: potency means the concentration at half of the fitted maximal effect
Procedure, shortened: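 Cells are starved of estrogens for 5 days in charcoal-stripped serum, seeded for 24hr and co-treated with ICI-182,780 (10.0nM final) and test compounds. After 22hr at 37C, viability is read as CellTiter-Fluor fluorescence.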

[12] = target: Progesterone receptor (Homo sapiens) (UniProt P06401); assay: qHTS assay to identify small molecule antagonists of the progesterone receptor (PR) signaling pathway (AID 1346795; active means well fitted inhibition curve with a large enough effect in the signal ratio in the repeat runs, not every such curve was filed as active; the % refers to the signal ratio; further: potency means the concentration at half of the fitted maximal effect)
Procedure, shortened: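 Inhibition of R5020-induced (1 nM final) beta-lactamase reporter signal in PR-UAS-bla HEK293T cells was scored by FRET fluorescence after overnight (16 hr) compound treatment.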

[13] = qHTS assay to identify small molecule agonists of the progesterone receptor (PR) signaling pathway - cell viability counter screen (AID 1346799; calls by dose curve; further: nearly all actives have a fitted effect of over 45% in size)
Procedure, shortened: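 Cytotoxicity in PR-bla HEK293T cells: 16 h compound, 37C; CellTiter-Glo added post-FRET read; luminescence after 30 min RT.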

[14] = qHTS assay to identify small molecule antagonists of the TGF-beta/Smad signaling pathway - cell viability counter screen (AID 1346824); further: nearly all actives have a fitted effect of over 50% in size
Procedure, shortened: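 SBE-bla HEK 293T cells were plated overnight at 37 C, then given compounds in DMSO plus TGF-beta1 (added as 0.25 ng/mL solution) for 5 hr. After the bla read, CellTiter-Glo was added to the same wells and luminescence read after 30 min at room temperature.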

[15] = qHTS assay to identify small molecule agonists of the TGF-beta/Smad signaling pathway - cell viability counter screen (AID 1346829); further: top concentration of the series differs between compounds; nearly all actives have a fitted effect of over 45% in size
Procedure, shortened: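 After overnight seating at 37 C and 5% CO2, reporter cells got compounds for 5 hr and FRET substrate for 2 hr; cell viability then came from CellTiter-Glo luminescence.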

[16] = qHTS assay to identify small molecule agonists of the TGF-beta/Smad signaling pathway (AID 1346859; active means well fitted activation curve with a large enough effect in the signal ratio in the repeat runs, not every such curve was filed as active; the % refers to the signal ratio; further: series mostly up to about 77 µM)
Procedure, shortened: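 Stable Smad binding element-beta-lactamase HEK 293T cells; 5 hr compound exposure at 37 C under 5% CO2; 2 hr room-temperature substrate step; fluorescence excited at 405 nm, collected at 460 nm and 530 nm.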

[17] = target: Thyrotropin-releasing hormone receptor (Homo sapiens) (UniProt P34981); assay: qHTS assay to identify small molecule antagonists of the thyrotropin-releasing hormone receptor (TRHR) signaling pathway (AID 1346877; active means well fitted inhibition curve with a large enough effect in the repeat runs, not every such curve was filed as active; further: series mostly up to about 51 µM)
Procedure, shortened: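 Cells (TRHR-HEK293) are plated and kept 18 h at 37 °C/5% CO2. A calcium-sensitive dye is added for 2 h, compound follows for 5 min at room temperature, and TRH is then given at 1 nM final.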

[18] = target: Progesterone receptor (Homo sapiens) (UniProt P06401); assay: qHTS assay to identify small molecule agonists of the progesterone receptor (PR) signaling pathway (AID 1346784; calls by dose curve; further: nearly all actives have a fitted effect of over 30% in size; further: potency means the concentration at half of the fitted maximal effect)
Procedure, shortened: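 Using charcoal-stripped serum (2%) to limit endogenous steroids, PR-UAS-bla HEK 293T cells received compounds for 16 hr at 37C after 6 hr plating; beta-lactamase FRET fluorescence was recorded following 2 hr substrate loading at room temperature.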

[19] = qHTS assay to identify small molecule antagonists of the progesterone receptor (PR) signaling pathway - cell viability counter screen (AID 1346798); further: series mostly up to about 92 µM; nearly all actives have a fitted effect of over 50% in size
Procedure, shortened: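 ATP content as viability readout: CellTiter-Glo luminescence, 30 min room temperature, in PR-UAS-bla HEK293T cells after 16 hr compound/R5020 treatment at 37C and 5% CO2.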

[20] = target: Androgen receptor (Homo sapiens) (UniProt P10275); assay: qHTS assay to identify small molecule agonists of the androgen receptor (AR) signaling pathway in the presence of an antagonist (AID 1259381; calls by dose curve; further: nearly all actives have a fitted effect of over 15% in size)
Procedure, shortened: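 Cells are MDA-kb2 (human breast carcinoma, MMTV-luc, AR/GR responsive). Nilutamide is present at 3.0uM final throughout; compounds are added at 15 concentrations and incubated 16hr at 37C before ONE-Glo luminescence detection.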

Estrogen receptor (Homo sapiens), sequence (P03372 whole entry, looked up): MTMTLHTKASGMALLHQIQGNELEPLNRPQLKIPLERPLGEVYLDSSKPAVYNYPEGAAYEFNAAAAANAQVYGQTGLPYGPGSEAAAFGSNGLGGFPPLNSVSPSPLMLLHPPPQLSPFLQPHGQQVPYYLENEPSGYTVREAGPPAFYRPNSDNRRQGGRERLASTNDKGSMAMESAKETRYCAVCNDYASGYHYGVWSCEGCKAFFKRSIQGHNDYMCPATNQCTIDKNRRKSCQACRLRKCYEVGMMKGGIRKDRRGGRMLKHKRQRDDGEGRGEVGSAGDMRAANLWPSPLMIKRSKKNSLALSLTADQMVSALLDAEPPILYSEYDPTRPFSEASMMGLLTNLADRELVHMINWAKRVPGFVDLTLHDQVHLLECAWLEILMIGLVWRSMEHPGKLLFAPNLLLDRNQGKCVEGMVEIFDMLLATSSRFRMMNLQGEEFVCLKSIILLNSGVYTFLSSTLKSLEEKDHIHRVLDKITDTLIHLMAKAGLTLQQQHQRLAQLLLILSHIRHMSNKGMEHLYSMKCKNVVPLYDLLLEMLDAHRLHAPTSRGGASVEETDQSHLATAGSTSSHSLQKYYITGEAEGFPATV
Progesterone receptor (Homo sapiens), sequence (P06401 whole entry, looked up): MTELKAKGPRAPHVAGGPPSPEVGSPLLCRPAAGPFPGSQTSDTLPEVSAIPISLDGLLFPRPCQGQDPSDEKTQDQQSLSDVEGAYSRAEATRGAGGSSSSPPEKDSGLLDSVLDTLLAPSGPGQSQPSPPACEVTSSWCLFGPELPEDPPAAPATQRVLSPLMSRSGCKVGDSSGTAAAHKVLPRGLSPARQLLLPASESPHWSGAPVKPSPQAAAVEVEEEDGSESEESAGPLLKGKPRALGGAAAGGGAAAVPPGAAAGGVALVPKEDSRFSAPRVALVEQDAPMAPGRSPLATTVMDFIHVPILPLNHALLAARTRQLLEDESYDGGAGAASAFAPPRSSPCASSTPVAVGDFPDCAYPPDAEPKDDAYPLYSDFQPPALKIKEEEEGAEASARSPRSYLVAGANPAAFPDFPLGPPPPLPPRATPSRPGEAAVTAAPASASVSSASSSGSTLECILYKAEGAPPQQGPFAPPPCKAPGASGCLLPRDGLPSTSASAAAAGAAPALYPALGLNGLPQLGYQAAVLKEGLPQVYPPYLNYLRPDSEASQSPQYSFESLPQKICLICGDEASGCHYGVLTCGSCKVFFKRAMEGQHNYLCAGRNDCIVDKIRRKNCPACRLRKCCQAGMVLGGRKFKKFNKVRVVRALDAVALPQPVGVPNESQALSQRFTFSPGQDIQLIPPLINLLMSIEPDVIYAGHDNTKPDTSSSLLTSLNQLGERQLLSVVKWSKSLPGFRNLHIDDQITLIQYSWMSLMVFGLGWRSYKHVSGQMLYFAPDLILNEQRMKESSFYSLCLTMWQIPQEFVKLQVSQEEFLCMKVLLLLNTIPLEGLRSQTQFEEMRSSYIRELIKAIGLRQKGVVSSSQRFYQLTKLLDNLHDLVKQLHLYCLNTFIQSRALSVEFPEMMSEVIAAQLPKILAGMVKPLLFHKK
Thyrotropin receptor (Homo sapiens), sequence (P16473 whole entry, looked up): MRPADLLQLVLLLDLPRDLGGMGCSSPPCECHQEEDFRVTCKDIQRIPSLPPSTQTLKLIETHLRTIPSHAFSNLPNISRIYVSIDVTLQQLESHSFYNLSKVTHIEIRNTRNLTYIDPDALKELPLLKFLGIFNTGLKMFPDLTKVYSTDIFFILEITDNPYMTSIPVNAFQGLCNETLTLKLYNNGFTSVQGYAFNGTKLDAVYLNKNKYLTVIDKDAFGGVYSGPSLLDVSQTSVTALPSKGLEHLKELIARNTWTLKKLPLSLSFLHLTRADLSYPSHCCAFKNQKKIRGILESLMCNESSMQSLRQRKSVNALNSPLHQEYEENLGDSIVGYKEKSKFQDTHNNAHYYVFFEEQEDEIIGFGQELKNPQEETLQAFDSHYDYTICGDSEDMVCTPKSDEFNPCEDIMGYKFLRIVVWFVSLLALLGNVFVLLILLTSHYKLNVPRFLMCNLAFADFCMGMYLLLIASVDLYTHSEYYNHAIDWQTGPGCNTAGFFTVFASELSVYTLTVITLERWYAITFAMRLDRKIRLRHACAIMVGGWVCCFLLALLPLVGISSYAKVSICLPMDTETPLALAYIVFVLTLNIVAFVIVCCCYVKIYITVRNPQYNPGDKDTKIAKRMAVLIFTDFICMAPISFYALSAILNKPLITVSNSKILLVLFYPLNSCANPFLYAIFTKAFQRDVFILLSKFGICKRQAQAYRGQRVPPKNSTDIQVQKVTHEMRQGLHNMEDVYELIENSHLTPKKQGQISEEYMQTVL
Thyrotropin-releasing hormone receptor (Homo sapiens), sequence (P34981 whole entry, looked up): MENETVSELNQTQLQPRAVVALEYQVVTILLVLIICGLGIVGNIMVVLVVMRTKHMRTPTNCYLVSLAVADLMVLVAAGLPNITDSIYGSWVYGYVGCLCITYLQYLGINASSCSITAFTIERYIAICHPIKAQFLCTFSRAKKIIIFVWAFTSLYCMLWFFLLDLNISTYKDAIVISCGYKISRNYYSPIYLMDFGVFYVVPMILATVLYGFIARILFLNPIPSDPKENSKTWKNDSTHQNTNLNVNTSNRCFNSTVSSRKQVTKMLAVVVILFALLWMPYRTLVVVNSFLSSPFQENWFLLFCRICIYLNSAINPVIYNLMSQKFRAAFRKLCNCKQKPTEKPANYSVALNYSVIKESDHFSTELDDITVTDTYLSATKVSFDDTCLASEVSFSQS
Estrogen receptor beta (Homo sapiens), sequence (Q92731 whole entry, looked up): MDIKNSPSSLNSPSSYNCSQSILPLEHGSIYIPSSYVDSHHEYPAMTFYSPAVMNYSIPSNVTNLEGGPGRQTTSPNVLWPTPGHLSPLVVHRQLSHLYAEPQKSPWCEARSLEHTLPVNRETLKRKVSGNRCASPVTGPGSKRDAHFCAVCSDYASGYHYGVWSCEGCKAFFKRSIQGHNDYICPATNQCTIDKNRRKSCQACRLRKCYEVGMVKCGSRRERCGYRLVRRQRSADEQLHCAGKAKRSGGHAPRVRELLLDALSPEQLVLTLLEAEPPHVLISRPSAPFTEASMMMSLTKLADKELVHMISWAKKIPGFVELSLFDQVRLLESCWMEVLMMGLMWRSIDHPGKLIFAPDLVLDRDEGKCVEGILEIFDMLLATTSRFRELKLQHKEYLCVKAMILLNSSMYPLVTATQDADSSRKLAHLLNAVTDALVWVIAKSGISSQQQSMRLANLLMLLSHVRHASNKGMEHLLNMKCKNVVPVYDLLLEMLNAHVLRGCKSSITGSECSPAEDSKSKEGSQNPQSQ
Androgen receptor (Homo sapiens), sequence (P10275 whole entry, looked up): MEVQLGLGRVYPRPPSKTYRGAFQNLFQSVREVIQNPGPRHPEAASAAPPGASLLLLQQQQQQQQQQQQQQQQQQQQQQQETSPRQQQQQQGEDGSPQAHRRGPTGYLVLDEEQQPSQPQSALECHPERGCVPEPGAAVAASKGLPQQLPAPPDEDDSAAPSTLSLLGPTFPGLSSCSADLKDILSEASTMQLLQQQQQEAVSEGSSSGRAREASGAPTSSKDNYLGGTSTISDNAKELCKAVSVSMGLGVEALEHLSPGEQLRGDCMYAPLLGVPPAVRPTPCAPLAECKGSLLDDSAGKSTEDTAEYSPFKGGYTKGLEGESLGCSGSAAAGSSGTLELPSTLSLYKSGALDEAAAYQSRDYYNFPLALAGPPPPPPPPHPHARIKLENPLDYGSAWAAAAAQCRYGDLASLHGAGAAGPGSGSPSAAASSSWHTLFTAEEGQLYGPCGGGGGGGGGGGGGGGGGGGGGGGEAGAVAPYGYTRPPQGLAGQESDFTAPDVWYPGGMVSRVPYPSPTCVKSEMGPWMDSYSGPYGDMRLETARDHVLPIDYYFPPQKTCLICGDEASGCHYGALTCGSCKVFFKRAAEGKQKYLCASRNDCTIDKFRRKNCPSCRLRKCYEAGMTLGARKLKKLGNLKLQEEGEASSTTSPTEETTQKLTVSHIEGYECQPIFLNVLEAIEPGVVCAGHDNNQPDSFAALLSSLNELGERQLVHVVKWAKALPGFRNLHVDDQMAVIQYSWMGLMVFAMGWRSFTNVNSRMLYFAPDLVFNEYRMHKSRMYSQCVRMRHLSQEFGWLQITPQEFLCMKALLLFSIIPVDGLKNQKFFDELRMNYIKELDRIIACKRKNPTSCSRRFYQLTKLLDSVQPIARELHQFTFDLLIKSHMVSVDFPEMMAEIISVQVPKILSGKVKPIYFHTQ

Cc1ccnc2ccccc12
Potency [1]: inactive
Potency [2]: 48.4 µM (active)
Potency [3]: inactive
Potency [4]: inactive
Potency [5]: inactive
Potency [6]: inactive
Potency [7]: inactive
Potency [8]: inactive
outcome [9]: inactive
Potency [10]: inactive
Potency [11]: inactive
Potency [12]: inactive
Potency [13]: inactive
outcome [14]: inactive
outcome [15]: inactive
outcome [16]: inactive
outcome [17]: inactive

Cc1cc(S(=O)(=O)O)ccc1N=Nc1c(O)ccc2ccccc12
Potency [1]: inactive
Potency [2]: inactive
Potency [3]: inactive
Potency [4]: inactive
Potency [5]: 30.6 µM (active)
Potency [6]: inactive
Potency [7]: inactive
outcome [9]: inactive
Potency [11]: 27.3 µM (active)
Potency [18]: inactive
Potency [12]: inactive
Potency [13]: inactive
outcome [14]: inactive
outcome [15]: inactive
outcome [16]: inactive

CCCOC(=O)c1ccc(N)cc1
Potency [1]: inactive
Potency [2]: inactive
Potency [3]: inactive
Potency [4]: inactive
Potency [5]: inactive
Potency [6]: inactive
Potency [7]: inactive
outcome [9]: inactive
Potency [10]: inactive
Potency [11]: inactive
Potency [18]: inactive
Potency [12]: inactive
Potency [19]: inactive
Potency [13]: inactive
outcome [14]: inactive
outcome [15]: inactive
outcome [16]: inactive

O=C(CCC1CCN(Cc2ccccc2)CC1)c1ccc2c(c1)NCCCC2
Potency [1]: inactive
Potency [2]: 10.6 µM (active)
Potency [3]: inactive
Potency [4]: inactive
Potency [5]: 29.8 µM (active)
Potency [7]: inactive
Potency [8]: inactive
outcome [9]: inactive
Potency [18]: inactive
Potency [12]: inactive
Potency [19]: inactive
outcome [14]: inactive
outcome [15]: inactive
outcome [16]: inactive

Cc1nccn1-c1ccc(Sc2cccc(C3(C(N)=O)CCOCC3)c2)cc1
Potency [1]: inactive
Potency [2]: 3.06 µM (active)
Potency [3]: inactive
Potency [4]: 9.69 µM (active)
Potency [5]: 8.63 µM (active)
Potency [7]: inactive
Potency [8]: inactive
outcome [9]: inactive
outcome [15]: inactive
outcome [16]: inactive
outcome [17]: inactive

O=C(O)c1snc(Cl)c1Cl
Potency [1]: inactive
Potency [2]: inactive
Potency [3]: inactive
Potency [4]: inactive
Potency [5]: inactive
Potency [6]: inactive
Potency [7]: inactive
outcome [9]: inactive
Potency [10]: inactive
Potency [11]: inactive
Potency [18]: inactive
Potency [12]: inactive
Potency [19]: inactive
outcome [14]: inactive
outcome [15]: inactive
outcome [16]: inactive

O=C(O)c1ccc(CO)o1
Potency [1]: inactive
Potency [2]: inactive
Potency [3]: inactive
Potency [4]: inactive
Potency [5]: inactive
Potency [6]: inactive
Potency [7]: inactive
outcome [9]: inactive
Potency [10]: inactive
Potency [11]: inactive
Potency [18]: inactive
Potency [12]: inactive
Potency [19]: inactive
Potency [13]: inactive
outcome [14]: inactive
outcome [15]: inactive
outcome [16]: inactive
outcome [17]: inactive

CC(=O)Nc1ccccc1C
Potency [1]: inactive
Potency [2]: inactive
Potency [3]: inactive
Potency [4]: inactive
Potency [5]: inactive
Potency [6]: inactive
Potency [7]: inactive
Potency [8]: inactive
outcome [9]: inactive
Potency [10]: inactive
Potency [11]: inactive
Potency [18]: inactive
Potency [12]: inactive
Potency [19]: inactive
outcome [14]: inactive
outcome [15]: inactive
outcome [16]: inactive

O=Cc1c(Cl)cccc1Cl
Potency [1]: inactive
Potency [2]: inactive
Potency [3]: inactive
Potency [4]: inactive
Potency [5]: inactive
Potency [6]: inactive
Potency [7]: inactive
Potency [8]: inactive
outcome [9]: inactive
Potency [10]: inactive
Potency [11]: inactive
Potency [18]: inactive
Potency [12]: inactive
Potency [19]: inactive
Potency [13]: inactive
outcome [14]: inactive
outcome [15]: inactive
outcome [16]: inactive
outcome [17]: inactive

CC[C@H](NC(=O)c1cc(F)ccc1NS(=O)(=O)c1cccc2cccnc12)c1ccccc1
Potency [1]: inactive
Potency [2]: inactive
Potency [3]: inactive
Potency [4]: inactive
Potency [5]: inactive
Potency [6]: 18.3 µM (active)
Potency [8]: inactive
Potency [10]: inactive
Potency [11]: inactive
outcome [14]: inactive
outcome [15]: inactive
outcome [16]: inactive

CC1(C)O[C@@H]2C[C@H]3[C@@H]4CCC5=CC(=O)C=C[C@]5(C)[C@H]4[C@@H](O)C[C@]3(C)[C@]2(C(=O)CO)O1
Potency [1]: inactive
Potency [2]: inactive
Potency [3]: inactive
Potency [4]: inactive
Potency [5]: inactive
Potency [6]: inactive
Potency [7]: inactive
Potency [8]: inactive
outcome [9]: inactive
Potency [10]: inactive
Potency [11]: inactive
Potency [18]: 0.133 µM (active)
Potency [19]: inactive
outcome [14]: inactive
outcome [15]: inactive
outcome [17]: inactive

CC(C)(C)CC(C)(C)c1ccc(OCCO)cc1
Potency [1]: inactive
Potency [2]: 15.3 µM (active)
Potency [3]: inactive
Potency [4]: 43 µM (active)
Potency [5]: 30.5 µM (active)
Potency [20]: inactive
Potency [8]: inactive
Potency [11]: 34.2 µM (active)
Potency [18]: inactive
Potency [12]: 48.3 µM (active)
outcome [14]: inactive
outcome [15]: inactive
outcome [16]: inactive
outcome [17]: inactive

O=C(CCCCCCCCC#CI)Oc1ccccc1
Potency [1]: inactive
Potency [2]: inactive
Potency [3]: inactive
Potency [4]: inactive
Potency [5]: inactive
Potency [6]: inactive
Potency [20]: inactive
Potency [7]: inactive
outcome [9]: inactive
Potency [10]: inactive
Potency [12]: inactive
Potency [19]: inactive
Potency [13]: inactive
outcome [14]: inactive
outcome [15]: inactive

CC#N
Potency [1]: inactive
Potency [2]: inactive
Potency [3]: inactive
Potency [4]: inactive
Potency [5]: inactive
Potency [6]: inactive
Potency [7]: inactive
outcome [9]: inactive
Potency [10]: inactive
Potency [11]: inactive
Potency [18]: inactive
Potency [12]: inactive
Potency [19]: inactive
outcome [14]: inactive
outcome [15]: inactive
outcome [16]: inactive
outcome [17]: inactive

O=C(/C=C/c1ccccc1)OCCCc1ccccc1
Potency [1]: inactive
Potency [2]: inactive
Potency [3]: inactive
Potency [4]: inactive
Potency [5]: inactive
Potency [6]: inactive
Potency [7]: inactive
Potency [8]: inactive
outcome [9]: inactive
Potency [10]: inactive
Potency [11]: inactive
Potency [18]: inactive
Potency [12]: inactive
Potency [13]: inactive
outcome [14]: inactive
outcome [15]: inactive
outcome [16]: inactive
